Screening results from PubChem BioAssay.
Hits are enriched below; roughly 10% of the tested compounds scored in any of these assays.
JMJD2A Tudor – JMJD2A Tudor domain (human) inhibition | O75164 | AlphaScreen JMJD2A-Tudor / H3K4me3 peptide binding | Potency, µM (titrated, usually from 114 µM), inactives show top-dose activity change, negative = inhibition, hits mostly inhibitors | 390,000 compounds, 4.4% hits | AID 504339; further: potency means the concentration at half of the fitted maximal effect; on the % scale 0 is the no-effect control and ±100 the full control effect; nearly all actives have a fitted effect of over 50% in size
Target sequence (O75164 whole entry, looked up, the tested form may be a part): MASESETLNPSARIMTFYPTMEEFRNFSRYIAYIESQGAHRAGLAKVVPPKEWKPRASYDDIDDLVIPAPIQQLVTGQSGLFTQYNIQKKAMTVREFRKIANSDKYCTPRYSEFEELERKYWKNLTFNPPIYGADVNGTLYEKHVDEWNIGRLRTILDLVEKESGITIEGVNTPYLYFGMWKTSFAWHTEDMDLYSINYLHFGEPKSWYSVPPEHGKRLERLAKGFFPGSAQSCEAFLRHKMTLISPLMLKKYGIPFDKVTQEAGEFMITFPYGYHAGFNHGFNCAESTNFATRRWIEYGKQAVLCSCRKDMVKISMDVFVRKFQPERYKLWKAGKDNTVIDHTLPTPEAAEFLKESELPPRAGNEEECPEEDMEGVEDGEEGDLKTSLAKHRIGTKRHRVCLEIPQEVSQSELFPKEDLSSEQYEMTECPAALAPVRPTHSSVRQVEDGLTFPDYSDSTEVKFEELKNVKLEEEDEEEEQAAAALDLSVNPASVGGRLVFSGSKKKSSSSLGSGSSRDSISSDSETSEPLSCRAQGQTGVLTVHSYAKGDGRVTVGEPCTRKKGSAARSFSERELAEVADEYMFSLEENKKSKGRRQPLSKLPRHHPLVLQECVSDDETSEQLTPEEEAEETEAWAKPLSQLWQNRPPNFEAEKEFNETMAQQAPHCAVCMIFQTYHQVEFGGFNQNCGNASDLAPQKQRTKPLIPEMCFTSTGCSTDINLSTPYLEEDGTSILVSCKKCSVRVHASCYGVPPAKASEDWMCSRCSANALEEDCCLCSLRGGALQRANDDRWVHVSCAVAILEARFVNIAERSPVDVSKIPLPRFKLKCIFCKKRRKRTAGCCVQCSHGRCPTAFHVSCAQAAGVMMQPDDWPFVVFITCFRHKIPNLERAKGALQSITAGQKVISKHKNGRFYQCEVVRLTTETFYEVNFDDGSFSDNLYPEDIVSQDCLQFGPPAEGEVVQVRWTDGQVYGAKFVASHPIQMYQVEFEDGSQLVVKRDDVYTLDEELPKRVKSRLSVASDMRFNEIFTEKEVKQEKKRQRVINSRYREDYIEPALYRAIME
Six1-Eya2 blk – blocks human Six1 binding to Eya2 | AlphaScreen GST-Six1/His-Eya2 binding, biochemical; hits give low values | activity change, % (test concentration not listed) | 360,000 compounds, 0.56% hits | AID 651725; in the data active means activity change below about -65%; inconclusive means mostly about -30% to -63%; further: on the % scale 0 is the no-effect control and ±100 the full control effect
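Six1/Eya2 binding was read as AlphaScreen signal after compounds were pinned into GST-Six1 plus His-tagged Eya2 (5X stock 250/500 nM) in pH 8.0 Tris/NaCl/TCEP buffer, beads added, then incubated 1 h, 37 C, dark.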
BAZ2B block – blocks human BAZ2B | AID 504333 | 360,000 compounds, 4.4% hits | AlphaScreen BAZ2B-H3K14Ac peptide displacement | Potency, µM (highest dose often 114 µM), for inactives: at the highest dose activity change, negative = inhibition, usual class: inhibitors; further: potency means the concentration at half of the fitted maximal effect; on the % scale 0 is the no-effect control and ±100 the full control effect; nearly all actives have a fitted effect of over 60% in size
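In this displacement format the biotinylated H3(5-23) peptide acetylated at Lys14 serves as ligand at 50 nM, with BAZ2B at 50 nM in PBS pH 7.4 containing 0.01% Tween-20. Donor and acceptor beads are 10 ug/mL final.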
HP1b binding inh – blocks HP1-beta chromodomain binding to methylated histone tails | P83916 | AlphaScreen HP1-beta / biotin-H3K9me3 peptide binding | Potency, µM (top dose mostly 114 µM), inactives show top-dose activity change, negative = inhibition, usual class: inhibitors | 390,000 compounds, 0.56% hits | AID 540317; further: potency means the concentration at half of the fitted maximal effect; nearly all actives have a fitted effect of over 70% in size
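AlphaScreen: HP1-beta (50 nM) preformed 30 min with biotin-H3(1-18)K9me3 peptide (50 nM) in PBS pH 7.4, 0.01% Tween-20. Compound added for 30 min at RT, then streptavidin donor/nickel chelate acceptor beads (10 ug/mL) for 30 min.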
G9a inh – inhibitors of human histone lysine methyltransferase G9a | Q96KQ7 | G9a H3K9 monomethylation, AlphaScreen, 2 h | Potency, µM (top dose mostly 102 µM), for inactives: at the highest dose activity, negative = inhibition, hits mostly inhibitors | 350,000 compounds, 8.8% hits; further: potency means the concentration at half of the fitted maximal effect; on the % scale 0 is the no-effect control and ±100 the full control effect; nearly all actives have a fitted effect of over 75% in size
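G9a (20 nM) preincubated 15 min RT with compounds, then 500 nM biotinylated H3K9 peptide and 20 uM SAM added; 2 h RT reaction. Monomethyl-H3K9 product detected by AlphaScreen with anti-H3K9me1 antibody, streptavidin donor and anti-rabbit IgG acceptor beads.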
CtBP-E1A inh – blocks the CtBP interaction with E1A | AlphaScreen GST-E1A/His-CtBP binding, 1536-well; hits give low values | activity change, % (no concentration beside the values) | 340,000 compounds, 0.49% hits; in the data active means activity change below about -65%; inconclusive means mostly about -30% to -63%; further: on the % scale 0 is the no-effect control and ±100 the full control effect
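Steps: dispense buffer (Tris pH 8.0, NaCl 300 mM, TCEP 1 mM, BSA, Tween 20); add 5X protein mix (GST-E1A, His-CtBP, 125 nM each); pin 23 nL compound; 2 h at 37 °C, dark; add 5X beads (50 ug/mL); 1 h; read.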
Active calls of the source: *; [ ] = dose if it differs, or a comment. Unless noted, the call rests on the fitted dose curve; in most records, active means well fitted inhibition curve with a large enough effect; inconclusive means small, poorly fitted or top-dose-only effect; inactive means no such curve, though single readings can be large or run the other way.

For CC(NC(=O)c1ccccc1)c1nc2ccccc2n1Cc1ccccc1F (configuration not stated) the results were BAZ2B block -35.0%[57.1 µM] and G9a inh 50.1µM*.
`C#CCOCCOCCOCCNc1nc(N2CCOCC2)nc(N2CCN(C(=O)[C@H]([C@@H](C)CC)n3cc(CCCN=C(N)N)nn3)CC2)n1` gave JMJD2A Tudor -12.0%, Six1-Eya2 blk -0.8, BAZ2B block -36.3%, HP1b binding inh 32.7% and G9a inh 50.1µM*.
`COc1ccc(NC(=O)CC2Nc3ccccc3NC2=O)cc1` (configuration not stated) gave JMJD2A Tudor -5.6%, BAZ2B block -0.7%, HP1b binding inh 24.2% and G9a inh -4.3%[59 µM].
For COc1cc(NC(=S)N2CCN(C)CC2)c(OC)cc1Cl the results were JMJD2A Tudor 1.0%, Six1-Eya2 blk -4.2, BAZ2B block -18.6%, HP1b binding inh 11.9%, G9a inh 39.8µM* and CtBP-E1A inh 5.5.
Screening CCC(C)[C@H]1CNCCN1CCc1cccc2ccccc12 (some centres not stated) returned JMJD2A Tudor 56.2µM*, Six1-Eya2 blk -1.5, BAZ2B block inconclusive, HP1b binding inh -0.4%, G9a inh 18.1%[2.33 µM] and CtBP-E1A inh -1.5.
`FC(F)(F)c1cnc(NNC(=S)Nc2ccccc2Cl)c(Cl)c1` gave JMJD2A Tudor -26.9%, Six1-Eya2 blk -20.5, BAZ2B block 6.5%, HP1b binding inh -18.6%, G9a inh 39.8µM* and CtBP-E1A inh -19.3.
`CCN(Cc1ccccc1)C(=O)CSc1ncn[nH]1` gave JMJD2A Tudor -21.2%, Six1-Eya2 blk 10.5, BAZ2B block -5.1%, HP1b binding inh -3.2%, G9a inh 44.7µM* and CtBP-E1A inh 13.0.
`COc1ccccc1N1CCN(S(=O)(=O)CCNC(=O)Cc2ccc(Cl)cc2)CC1` gave JMJD2A Tudor -15.3%, BAZ2B block -2.2%, HP1b binding inh 7.8%[57 µM] and G9a inh -4.8%[59 µM].
CCN(c1ccccc1)S(=O)(=O)c1ccc(Cl)c(NC(=O)COC(=O)c2ccc(O)cc2)c1 was read as JMJD2A Tudor -12.7%, Six1-Eya2 blk 1.9, BAZ2B block 7.2%, HP1b binding inh inconclusive, G9a inh -13.2% and CtBP-E1A inh 2.8.
Screening COc1cn(CC(=O)Nc2cccc(C)c2)c(CN2CCCCC2)cc1=O returned JMJD2A Tudor 1.3%, BAZ2B block 0.0%, HP1b binding inh 23.6% and G9a inh 0.7%[59 µM].
`COC(=O)c1cn(C)c2ccc(S(=O)(=O)N3CCOCC3)cc2c1=O` gave JMJD2A Tudor 1.4%, Six1-Eya2 blk 0.2, BAZ2B block -13.6%, HP1b binding inh 27.3% and G9a inh 8.6%.
For Cc1nc2cc(NCc3nc4ccccc4n3Cc3ccccc3)ccc2n1C the results were JMJD2A Tudor inconclusive, Six1-Eya2 blk -8.7, BAZ2B block 44.7µM*, HP1b binding inh inconclusive, G9a inh -29.9%[12.7 µM] and CtBP-E1A inh 10.6.
`N#Cc1nc(COc2ccc(Cl)cc2)oc1N1CCCCCC1` gave JMJD2A Tudor inconclusive, Six1-Eya2 blk inconclusive, BAZ2B block 11.2µM*, HP1b binding inh -46.1%, G9a inh inconclusive and CtBP-E1A inh -30.0.
O=C(Nc1cccc(-c2ccc(N3CCCCC3)nn2)c1)C(F)(F)F was read as JMJD2A Tudor -1.0%, Six1-Eya2 blk -3.3, BAZ2B block 22.8%, HP1b binding inh 40.4% and G9a inh 11.6%.
CC(C)(C)c1cc(-c2ccccc2)n[nH]1 was read as JMJD2A Tudor -7.0%, Six1-Eya2 blk 0.2, BAZ2B block 1.1%, HP1b binding inh 42.8% and CtBP-E1A inh 0.0.
`C/C(=N/NC(=O)c1sc(NS(=O)(=O)c2ccccc2)nc1C)c1sc(N)nc1C` gave JMJD2A Tudor inconclusive, Six1-Eya2 blk -7.3, BAZ2B block inconclusive, HP1b binding inh 9.7%, G9a inh 50.1µM* and CtBP-E1A inh 2.4.
Screening CCOc1ccc(-c2nc(S(=O)(=O)c3ccccc3)c(N3CCC(C(N)=O)CC3)o2)cc1 returned JMJD2A Tudor 70.8µM*, Six1-Eya2 blk 8.9, BAZ2B block inconclusive, HP1b binding inh inconclusive and CtBP-E1A inh 1.3.
`COCCNC(=O)COc1ccc(Nc2ccccc2)cc1` gave JMJD2A Tudor -20.7%, Six1-Eya2 blk -1.6, BAZ2B block inconclusive, HP1b binding inh 0.2%, G9a inh 50.1µM* and CtBP-E1A inh -2.0.
Screening CC(=O)NCCNC(=O)c1ccc(Sc2ccccc2)c([N+](=O)[O-])c1 returned JMJD2A Tudor -21.7%, Six1-Eya2 blk -16.8, BAZ2B block -29.0%, HP1b binding inh 35.0% and G9a inh -10.8%[59 µM].
For Cc1ccc(O)c(-c2cc3ccccc3[nH]2)c1 the results were JMJD2A Tudor inconclusive, Six1-Eya2 blk -13.0, BAZ2B block 44.7µM*, HP1b binding inh inconclusive, G9a inh inconclusive and CtBP-E1A inh -1.5.
`COc1ccc(-n2c(CN3CCN(c4ccccc4OC)CC3)nc3ccc([N+](=O)[O-])cc3c2=O)c(OC)c1` gave JMJD2A Tudor inconclusive, Six1-Eya2 blk -11.0, BAZ2B block inconclusive, HP1b binding inh 4.7%, G9a inh 44.7µM* and CtBP-E1A inh -18.9.
Screening O=C(c1cccnc1)N1CCN(CCCc2ccccc2)CC1 returned JMJD2A Tudor 5.01µM*, Six1-Eya2 blk 4.8, HP1b binding inh 56.2µM*, G9a inh inconclusive and CtBP-E1A inh 9.6.
Cc1cc(CC(=O)O)c(C)n1-c1ccc(Cl)cc1 was read as G9a inh -43.4%[12.7 µM].
For O=C(NCc1ccco1)c1ccc(S(=O)(=O)N2CCOCC2)cc1 the results were JMJD2A Tudor inconclusive, Six1-Eya2 blk -3.9, BAZ2B block 79.4µM*, HP1b binding inh inconclusive, G9a inh 12.6µM* and CtBP-E1A inh 1.6.
For C[C@@H]1NC(=O)N[C@@H]1CCCCCC(=O)O the results were JMJD2A Tudor 1µM*, Six1-Eya2 blk -6.5, HP1b binding inh inconclusive and CtBP-E1A inh -7.7.
For COc1ccc(N2CCN(Cc3cccn3-c3nnc(N4CCN(C5CCCCC5)CC4)s3)CC2)cc1 the results were JMJD2A Tudor 50.1µM*, BAZ2B block inconclusive, HP1b binding inh inconclusive and G9a inh inconclusive.
Screening CCC(C)NC(=O)CC1Oc2ccc(C)cc2NC1=O (configuration not stated) returned JMJD2A Tudor -15.5%, Six1-Eya2 blk -0.1, BAZ2B block 4.9%, HP1b binding inh 41.5%, G9a inh 44.7µM* and CtBP-E1A inh 1.7.
